# Measured values: ChEMBL document CHEMBL3433997, “St. Jude Leishmania screening dataset” (2016)
# Key:
# Assay type in all cases: functional
# [1] = target: Solute carrier family 2, facilitated glucose transporter member 1 (Homo sapiens) (UniProt P11166); test: ST_JUDE_LEISH: Cytotoxicity at 2uM final concentration against transgenic Leishmania Mexicana promastigotes LmGLUT1 that are glucose transport deficient and complemented with the human glucose transporter GLUT1. Activity is measured by DNA content using SYBR green in vitro
# [2] = target: Hexose transporter 1 (Plasmodium falciparum) (UniProt O97467); test: ST_JUDE_LEISH: Cytotoxicity at 2uM final concentration against transgenic Leishmania Mexicana promastigotes LmPfHT that are glucose transport deficient and complemented with the Plasmodium falciparum hexose transporter. Activity is measured by DNA content using SYBR green in vitro
# [3] = target: Glucose transporter (Leishmania mexicana) (UniProt O61059); test: ST_JUDE_LEISH: Cytotoxicity at 2uM final concentration against transgenic Leishmania Mexicana promastigotes LmGT2 that are glucose transport deficient and complemented with the L. Mexicana glucose transporter 2. Activity is measured by DNA content using SYBR green in vitro
# Sequence of Solute carrier family 2, facilitated glucose transporter member 1 (Homo sapiens) (P11166 whole entry): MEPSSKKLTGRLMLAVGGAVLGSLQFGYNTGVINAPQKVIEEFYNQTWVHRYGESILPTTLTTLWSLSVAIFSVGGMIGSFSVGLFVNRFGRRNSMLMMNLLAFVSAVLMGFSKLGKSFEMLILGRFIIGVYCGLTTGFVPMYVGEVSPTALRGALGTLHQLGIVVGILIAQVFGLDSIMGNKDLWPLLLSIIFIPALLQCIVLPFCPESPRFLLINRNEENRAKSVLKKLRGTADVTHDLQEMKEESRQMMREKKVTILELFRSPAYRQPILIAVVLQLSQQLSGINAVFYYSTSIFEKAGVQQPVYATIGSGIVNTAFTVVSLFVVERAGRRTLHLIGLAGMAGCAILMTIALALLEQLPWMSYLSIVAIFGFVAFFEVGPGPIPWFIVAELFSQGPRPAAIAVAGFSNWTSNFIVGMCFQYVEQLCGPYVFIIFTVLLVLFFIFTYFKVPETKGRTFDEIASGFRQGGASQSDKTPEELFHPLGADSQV
SMILES,inhibition [1] [%],inhibition [2] [%],inhibition [3] [%]
O=C(N[C@@H](CC1CCCCC1)C(=O)NCCN1CCCCC1)c1ccc(O)c(-c2ccc(Cl)c(Cl)c2)c1,0.75,1.44,0.7
CCCNC(=O)Nc1ccc(N(C)c2ccnc(NC3CC3)n2)cc1,7,5.59,5.87
CC(C)(C)c1ccc(OCC(=O)NC2CCN(c3ccnc4cc(Cl)ccc34)C2)cc1 (centres undefined),0.64,0.05,-1.09
COc1ccc2nccc([C@@H](O)CN3CCC(NC(=O)/C=C/c4ccnc5ccccc45)CC3)c2c1,-1.7,-1.62,-2.64
COc1cc(C2CCCCC2)c(OC)cc1CC1c2cc(O)c(Cl)cc2CCN1C (centres undefined),3.83,-0.22,12.9
CCOC(=O)c1c(CCc2ccc(C(F)(F)F)cc2)nc2c(c1-c1ccc(C(=O)N[C@@H](C)c3ccncc3)cc1)C(=O)N1CCC[C@@H]21,2.81,1.31,0.48
CN(c1ccc(C(=O)N[C@@H](CCC(=O)O)C(=O)O)cc1)S(=O)(=O)c1ccc2nc(N)[nH]c(=O)c2c1,2.98,-0.77,0.27
CC(=O)Nc1ccc(C(=O)Nc2ccc(-c3cccc(-c4nc5cccc(C)c5[nH]4)c3)cc2)cn1,-3.82,-0.04,-3.28
COc1cc2nc(N3CCN(C(=O)c4c(Cl)nsc4-c4ccccc4Cl)CC3)nc(N)c2cc1OC,10.5,8.35,5.08
COc1cc(Cc2cnc(N)nc2N)ccc1OCc1ccc(-c2ccccc2C#N)cc1,0.17,0.47,-0.89
CC(C)(C)C1CCC(CC2=C(C(=O)O)c3ccccc3C2=O)CC1 (centres undefined),1.16,0.47,-1.33
Fc1ccc2[nH]c(-c3cccc(-c4cccc(CN5CCN(c6ccncc6)CC5)c4)c3)nc2c1,0.24,1.73,0.3
CN1CCCN(Cc2ccc(-c3ccc(NC(=O)c4ccc(C#N)cc4)cc3)cc2)CC1,0.69,-0.51,-0.13
Cc1cc(N(C)CCCN(C)C)nc(Nc2ccc(Br)cc2)n1,0.19,2.58,2.6
CN(C)c1ccc(/C=C2\S/C(=N\c3ccccc3)N(c3ccccc3)C2=O)cc1[N+](=O)[O-],2.12,1.07,-0.79
Nc1ncc(-c2ccc(S(=O)(=O)Nc3ccc(C(=O)N[C@@H](CCC(=O)O)C(=O)O)cc3)cc2)c(=O)[nH]1,4.56,4.19,4.44
N#Cc1cc([N+](=O)[O-])ccc1-n1nc(C(N)=O)n(Cc2cccc(F)c2)c1=S,11.3,8.94,5.66
CCc1c[nH]c2c(N3CCCS3(=O)=O)cc(C(=O)N[C@@H](Cc3ccccc3)[C@H](O)CNC3CCCCC3)cc12,-0.09,2.13,3.39
CC(C)NCc1ccc(-c2cccc(-c3nc4cc(C(F)(F)F)ccc4[nH]3)c2)cc1,3.55,3.48,4.16
CCOC(=O)c1cn(CC)c2cc(N(C)CCc3ccc(OC)c(OC)c3)c(F)cc2c1=O,2.15,1.21,1.68
COc1cccc(CNC(=O)c2cnc(N3CCN(c4ccncc4)CC3)c(Cl)c2)c1,18,23.8,10.9
Cc1cc(-c2ccc3c(c2)CCN(CCC2CCC(NC(=O)/C=C/c4ccccc4F)CC2)CC3)on1 (centres undefined),11,6.81,12.2
O=C(Nc1ccc(-c2nc3ccccc3[nH]2)cc1)C1CCCN(C2CCC2)C1 (centres undefined),19.8,14.7,8.04
O=c1nc(NCCCCCN2CCC(c3c[nH]c4ccccc34)CC2)[nH]cc1Cc1ccc(Cl)c(Cl)c1,2.65,2.12,2.08
N=C(NCCc1ccccc1Cl)c1ccc2ccccc2c1,-1.42,-1.63,-2.06
Cn1nc(C(F)(F)F)c(-c2ccc(F)cc2)c1NC(=O)Nc1ccc(F)cc1,3.38,4.67,4.05
O=C(Nc1ccc(Cl)cc1)c1ccc(S(=O)(=O)NCC2CCN(CC3CCCCC3)CC2)cc1,2.97,1.04,1.4

SMILES,inhibition [1] [%],inhibition [2] [%],inhibition [3] [%]
CCC(CC)N1C(=O)C(c2ccccc2)(c2ccccc2)N=C1N,1.48,3.51,1.61
CCCNC(=O)C1Cc2cc(OC)c(OC)cc2C2(N1)C(=O)N(Cc1cccc(OC)c1)c1ccccc12 (centres undefined),-1.15,0.36,-0.47
CC(=O)Nc1cccc(-c2cnc(N)c3cc(-c4ccc5c(c4)OCO5)ccc23)c1,7.5,7.74,5.76
O=C(/C=C/c1ccc(Cl)c(Cl)c1)NCCCCCN1CC[C@H](NC(=O)/C=C/c2ccccc2)C1,0.76,0.86,-0.08
CCOc1cc(C)ccc1C1CCN(CCCCNC(=O)c2ccc(NC(=O)c3cc(Cl)cc(Cl)c3)cc2)CC1,2.78,0.36,1.02
Clc1cccc(CNC2CCN(CC3CCCCC3)CC2)c1,4.03,4.11,6.03
COc1ccc2nccc([C@@H](O)CN3CCC(NCc4ccc5scnc5c4)CC3)c2c1,3.81,2.6,3.04
COc1cccc2sc(N3CCN(C(=O)c4ccc([N+](=O)[O-])o4)CC3)nc12,2.53,11.9,4.81
Nc1ncc(-c2ccccc2)cc1/C=C/c1cccnc1,0.64,-2.47,0.23
COc1ccc(N2CCN(CCCCNC(=O)c3ccc(NC(=O)c4cc(Cl)cc(Cl)c4)cc3)CC2)c(OC)c1,2.07,3.87,3.2
COc1ccc(C(=O)CCC(=O)N(Cc2ccc(-c3ccc(CNCCc4ccc(S(C)(=O)=O)cc4)cn3)cc2)C(C)CN(C)C)cc1F (centres undefined),3.43,3.18,2.85
O=C(Nc1ccc(Cl)c(Cl)c1)Nc1cc(C(F)(F)F)ccc1Cl,-0.56,1.37,1.28
O=S1(=O)NC2(CCN(CCc3ccc(Cl)cc3)CC2)Nc2cc(F)cc(F)c21,7.66,8.79,7.55
Cc1c(-c2cccc(NC(=O)C(C)(C)Oc3ccc(Cl)cc3)c2)nc2ncccn12,-0.94,-1.86,-3.03
O=C(/C=C/c1ccc(Cl)c(Cl)c1)N1CCN(C(=O)Nc2ccc(F)c(Cl)c2)CC1,9.87,8.92,11.1
COc1ccc(C(=O)CCC(=O)N(Cc2ccc(-c3ccc(CNCc4cccnc4)cn3)cc2)C2CCN(Cc3ccccc3)CC2)cc1F,3.47,1.26,3.53
CN1CCC(Oc2ccc(CN3CC[C@H](NC(=O)c4ccc(F)c(F)c4)C3)c3ccccc23)C1 (some centres undefined),1.65,1,2.7
CC(CON1C(N)=NC(N)=NC1(C)C)c1ccc(Cl)cc1Cl (centres undefined),23.2,37.1,24.2
Cc1nc(N)nc(N)c1OCCCCOc1ccccc1,3.87,2.98,2.4
COc1ccc(Nc2nc(N)c3cc(OC)c(OC)cc3n2)cc1OC,9.02,7.54,5.87
Cc1cc(N/N=C/c2ccccc2[N+](=O)[O-])c2cccc(C)c2n1,11.2,13.9,7.94
O=C(NCC1CCN(CCN2CCc3ccc4c(c3C2)OCO4)CC1)c1ccc(-c2ccc(C(F)(F)F)cc2)cc1,2.17,4.3,1.81
COc1ccc(C2CCN(CCCCNC(=O)c3ccc(NC(=O)c4ccc(Cl)cc4)cc3)CC2)c(OC)c1,6.64,5.21,3.22
COc1ccc(NC(=O)Nc2cccc(-c3ccc(-c4nc5cccc(C)c5[nH]4)s3)c2)cc1,6.52,5.29,3.22
CCc1sc(N2CCN(C)CC2)nc1C(=O)Nc1ccc(F)cc1C(F)(F)F,-1.9,1.37,-0.43
CCCC(N)C(=O)NC1CCN(c2c(F)c(N)c3c(=O)c(C(=O)O)cn4c3c2Oc2ccccc2-4)C1 (centres undefined),82.5,82.6,76.2
